Results as given in PubChem BioAssay (NCI).
About 83,000 compounds went through this panel and 20% of them were active in at least one assay; those are over-represented in the sample as a whole.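 Treatment: one concentration, 48 hours, 96-well format. Scoring: percent growth, with anything below 10 considered active.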 A number with no mark means an inactive call. Calls of active or inactive are those of the source.

Legend:
Assay in all cases: NCI-60 one-dose screen, 48 h (100 = growth as untreated, 0 = no growth, -100 = all killed)
Conditions in all cases: 10 µM unless noted
HCT-15 colon = test system: HCT-15 colon
HT29 colon = test system: HT29 colon
SNB-75 CNS = test system: SNB-75 CNS
SNB-19 CNS = test system: SNB-19 CNS
U251 CNS = test system: U251 CNS
PC-3 prostate = test system: PC-3 prostate
SK-MEL-5 melanoma = test system: SK-MEL-5 melanoma
UACC-62 melanoma = test system: UACC-62 melanoma
LOX IMVI melanoma = test system: LOX IMVI melanoma
SK-MEL-28 melanoma = test system: SK-MEL-28 melanoma
SK-MEL-2 melanoma = test system: SK-MEL-2 melanoma
EKVX NSCLC = test system: EKVX NSCLC
SN12C renal = test system: SN12C renal
UO-31 renal = test system: UO-31 renal
TK-10 renal = test system: TK-10 renal
ACHN renal = test system: ACHN renal
CAKI-1 renal = test system: CAKI-1 renal
A498 renal = test system: A498 renal
CCRF-CEM leukemia = test system: CCRF-CEM leukemia
MOLT-4 leukemia = test system: MOLT-4 leukemia

Row | Compound | growth (HCT-15 colon) | growth (HT29 colon) | growth (SNB-75 CNS) | growth (SNB-19 CNS) | growth (U251 CNS) | growth (PC-3 prostate) | growth (SK-MEL-5 melanoma) | growth (UACC-62 melanoma) | growth (LOX IMVI melanoma) | growth (SK-MEL-28 melanoma) | growth (SK-MEL-2 melanoma) | growth (EKVX NSCLC) | growth (SN12C renal) | growth (UO-31 renal) | growth (TK-10 renal) | growth (ACHN renal) | growth (CAKI-1 renal) | growth (A498 renal) | growth (CCRF-CEM leukemia) | growth (MOLT-4 leukemia)
1 | COc1cc2oc(-c3cccc(NC(=O)c4cccc(Br)c4)c3)cc(=O)c2c(OC)c1OC | 31.3% | 34.7% | 62.6% | 75.2% | 53.9% | 34.6% | 48.6% | 57.1% | 39.6% | 71.1% | 54% | 61.3% | 54.2% | 36.8% | 65.5% | 44.1% | 51.4% | 46.6% | 30.3% | 41.7%
2 | COc1ccc2[nH]cc(C(c3cc(F)cc(F)c3)c3c[nH]c4ccc(OC)cc34)c2c1 | 65.2% | 81.5% | 85.9% | 82.9% | 86.8% | 50.2% | 91.7% | 85.5% | 67.3% | 105% | 62.5% | 88.4% | 87.3% | 44.2% | 124% | 82.9% | 101% | 77.8% | 60.1% | 37.4%
3 | CCOC(=O)c1cc(-c2ccc([N+](=O)[O-])cc2)n(-c2ccc(C(=O)O)c(O)c2)c1C | 50.2% | 44.2% | 53.5% | 90.7% | 70.9% | 23.5% | 52% | 54% | 66.8% | 90.5% | 53.8% | 55.3% | 72.7% | 24.5% | 101% | 68.7% | 79.4% | 76.4% | 50% | 27.2%
4 | S=C1CCSC(=S)N1CCCN1C(=S)CCSC1=S | 51.4% | 67.8% | 70% | 89.7% | 83.2% | 69.1% | 91.5% | 50.4% | 38.2% | 86.6% | 96.1% | 101% | 75.6% | 45.1% | 66% | 44.4% | 58.9% | 102% | 16.7% | 30.1%
5 | COc1ccc(-c2nc3c(c(-c4ccccc4)nn3-c3ccccc3)c(-c3ccc(N4CCOCC4)cc3)c2C#N)cc1 | 91.4% | 105% | 105% | 103% | 84.8% | 101% | 101% | 91.1% | 92.2% | 100% | 106% | 100% | 97.9% | 103% | 110% | 104% | 93.7% | 98.2% | 99.6% | 94.4%
6 | OCCNCCCOc1ccc2ncnc(Nc3ccc(Oc4cccc(C(F)(F)F)c4)c(Cl)c3)c2c1 | -23.8% (active) | -13.3% (active) | 62.4% | 44.9% | 3.99% (active) | 30.5% | 48.9% | 88.3% | -98.9% (active) | 73.1% | 73.5% | 27% | 58.1% | 26% | 49% | -45.4% (active) | 9.01% (active) | 58.8% | 6.8% (active) | 1.07% (active)
7 | CC(=O)c1cc(O)c2ccccc2c1O | 98.9% | 111% | 70.7% | 100% | 98.2% | 85.7% | 86.4% | 101% | 78.5% | 137% | 103% | 78.9% | 105% | 67% | 148% | 85.1% | 85.7% | 133% | -10.5% (active) | 107%
